1 molecule from PubChem BioAssay AID623892 (Vanderbilt Specialized Chemistry Center, 2012) can be followed below.

The target of the experiment is Metabotropic glutamate receptor 8 (Rattus norvegicus) (UniProt P70579). In words: off-target activity at rat mGlu8, profiling panel, selectivity assay for mGlu4 lead optimization, cell-based, thallium flux (AID 623892). Conditions: HEK cells rat mGlu8, thallium flux, at 10 µM.

A number with no mark means an inactive call.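 The calls were made as follows: active = potentiator with a glutamate EC50 fold shift of at least 2, or antagonist at 0.5 or below; inactive = fold shift between 0.5 and 2.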

Sequence of Metabotropic glutamate receptor 8 (Rattus norvegicus) (P70579 whole entry, looked up): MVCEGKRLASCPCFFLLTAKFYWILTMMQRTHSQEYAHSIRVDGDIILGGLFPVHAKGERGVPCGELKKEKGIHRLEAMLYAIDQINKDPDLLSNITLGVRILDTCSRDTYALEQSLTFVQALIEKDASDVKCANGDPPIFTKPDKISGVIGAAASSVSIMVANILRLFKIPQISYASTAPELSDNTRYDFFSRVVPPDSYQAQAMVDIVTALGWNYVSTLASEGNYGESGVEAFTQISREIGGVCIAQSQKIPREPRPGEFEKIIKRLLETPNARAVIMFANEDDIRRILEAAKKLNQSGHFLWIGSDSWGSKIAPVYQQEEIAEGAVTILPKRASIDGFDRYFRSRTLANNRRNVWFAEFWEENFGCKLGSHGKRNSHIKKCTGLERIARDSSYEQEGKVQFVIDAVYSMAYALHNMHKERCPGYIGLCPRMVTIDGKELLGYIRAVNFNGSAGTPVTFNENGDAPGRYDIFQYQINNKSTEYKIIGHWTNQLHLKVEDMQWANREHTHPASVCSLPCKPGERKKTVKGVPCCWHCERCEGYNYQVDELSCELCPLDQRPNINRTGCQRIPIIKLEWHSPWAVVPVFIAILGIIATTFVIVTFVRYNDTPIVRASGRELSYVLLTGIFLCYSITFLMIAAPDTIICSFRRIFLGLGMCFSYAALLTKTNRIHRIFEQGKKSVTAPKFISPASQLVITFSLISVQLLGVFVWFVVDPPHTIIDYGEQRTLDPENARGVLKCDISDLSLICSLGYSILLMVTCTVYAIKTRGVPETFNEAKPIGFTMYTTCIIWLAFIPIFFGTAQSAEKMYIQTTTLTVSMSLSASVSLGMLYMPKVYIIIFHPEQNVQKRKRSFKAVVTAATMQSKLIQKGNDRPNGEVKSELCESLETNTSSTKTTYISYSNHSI

Consider `O=C(Nc1cccc(Cl)c1)c1ccccn1`, for which the fold shift of glutamate EC50 was 1.47.
